ssDAF12 agonist: S. stercoralis DAF-12 nuclear receptor activators, primary screen, cell-based, luminescence, HEK293, GRIP1 co-expression, lit1-tk-luc; Nuclear hormone receptor DAF-12 (Strongyloides stercoralis); HEK293 ssDAF-12/GRIP1 lit1-tk-luc reporter; % of 3 µM dafachronic acid response; 1% of 370,000 active; activation, % at 6.8 µM;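 active = activation above the mean over all tested compounds plus 3 SD, cut at about 0.9% in these data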;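 note: 0% = DMSO-only wells and 100% = 3 µM delta7-dafachronic acid wells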
hcDAF12 agonist: H. contortus DAF-12 nuclear receptor activators, primary screen, cell-based, luminescence, HEK293, lit1-tk-luc reporter; HEK293 hcDAF-12 lit1-tk-luc reporter; 0% DMSO, 100% Δ7-dafachronic acid; activation, % at 6.8 µM; 1.4% of 370,000 active; AID 652067, 2013;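 active = activation above the mean of all tested compounds plus 3 SD, cut at about 5.5% in these data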;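 note: 100% = response to 3 µM Δ7-dafachronic acid high control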
DAX1 inh-1: DAX1 (NR0B1) inhibitors on StAR promoter, primary screen, cell-based, luminescence, SF-1 (NR5A1), full-length DAX-1. HEK293T StAR-luciferase reporter, SF-1/DAX-1 repression relief. inhibition, % at 6.8 µM. 1.1% of 370,000 active. AID 652010, 2013;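 active = inhibition above the mean over all tested compounds plus 3 SD, cut at about 3.6% in these data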;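 note: 0% = DAX-1 cells with DMSO and 100% = cells lacking DAX-1 with DMSO; higher inhibition means more luminescence from relief of DAX-1 repression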
DAX1 inh-2: DAX1 (NR0B1) inhibitors, primary screen, cell-based, HEK293, Gal4-DAX1, luciferase luminescence; Nuclear receptor subfamily 0 group B member 1 (Homo sapiens), P51843; HEK293 Gal4-DAX1 luciferase reporter; inhibition, % at 6.75 µM; 0.99% of 340,000 active;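 active = inhibition above the mean over all tested compounds plus 3 SD, cut at about 4.2% in these data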;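 note: 0% = DAX1-transfected cells with DMSO and 100% = empty-vector control cells with DMSO; inhibition shows as a rise in luminescence from relieved DAX1 repression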
Target sequence (P51843 207-470 limits assumed): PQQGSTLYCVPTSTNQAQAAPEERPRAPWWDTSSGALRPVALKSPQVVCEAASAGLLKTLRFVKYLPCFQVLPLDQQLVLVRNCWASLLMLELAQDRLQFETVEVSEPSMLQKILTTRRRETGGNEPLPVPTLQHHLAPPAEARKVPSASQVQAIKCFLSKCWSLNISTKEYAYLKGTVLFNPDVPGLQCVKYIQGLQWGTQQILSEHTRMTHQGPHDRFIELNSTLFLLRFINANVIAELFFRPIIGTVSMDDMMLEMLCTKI
hgDAF-12 ag: H. glycines DAF-12 receptor agonists, primary screen, cell-based, luminescence, HEK293, GAL4 fusion, UAS-luciferase; Nuclear hormone receptor DAF-12 (Heterodera glycines), GAL4 fusion; HEK293 GAL4-hgDAF12 UAS-luciferase reporter, agonist luminescence; normalized to butyrate control; activation, % at 6.8 µM; 1.8% of 370,000 active; AID 687014, 2013;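 active = activation above a cutoff set at the mean of all screened compounds plus 3 SD, cut at about 10% in these data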;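 note: 0% = DMSO wells and 100% = sodium butyrate wells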
* hit, by the source's call. Compounds with a hit are over-represented: about 4.1% of the library has one in this group of screens.

What do the screens show for `O=S1(=O)CC2c3ccc(F)cc3CN2CN1Cc1ccc(F)cc1` (stereo not drawn)?
ssDAF12 agonist: -0.4; hcDAF12 agonist: 1.4; DAX1 inh-1: 0.0; hgDAF-12 ag: 2.3

How did C=CCNC(=O)CN(C(=O)Cc1ccc(Cl)cc1)c1cccc(Br)c1 do in these assays?
ssDAF12 agonist: -0.8; hcDAF12 agonist: -0.8; DAX1 inh-1: -0.4; hgDAF-12 ag: -3.1

What do the screens show for `CCN(CC)S(=O)(=O)c1ccc2c(c1)nc(-c1ccccn1)n2C`?
ssDAF12 agonist: -0.5; hcDAF12 agonist: 6.2*; DAX1 inh-1: 0.8; DAX1 inh-2: 0.1; hgDAF-12 ag: 7.4

Results for Cc1ccc(Nc2nc(-c3sc(N)nc3C)cs2)cc1 ?
ssDAF12 agonist: 0.4; hcDAF12 agonist: 5.8*; DAX1 inh-1: 1.4; DAX1 inh-2: 2.0; hgDAF-12 ag: 5.1

Results for O=C(O)c1cccc(COc2ccc(CO)cc2Cl)c1 ?
ssDAF12 agonist: -0.5; hcDAF12 agonist: 1.8; DAX1 inh-1: 3.6*; DAX1 inh-2: -5.5; hgDAF-12 ag: 0.7

What do the screens show for `Cn1ccs/c1=N\C(=O)Nc1ccccc1`?
ssDAF12 agonist: 0.1; hcDAF12 agonist: 3.8; DAX1 inh-1: 1.9; DAX1 inh-2: 0.8; hgDAF-12 ag: 12.5*

How did Cc1ccc(C(=O)Cn2nnc3ccccc32)cc1 do in these assays?
ssDAF12 agonist: -0.3; hcDAF12 agonist: 3.5; DAX1 inh-1: 2.0; DAX1 inh-2: 0.4; hgDAF-12 ag: 11.3*

What do the screens show for `CSCCC(NC(=O)COc1cccc2ccccc12)C(=O)O` (stereo not drawn)?
ssDAF12 agonist: 1.0*; hcDAF12 agonist: -0.6; DAX1 inh-1: -0.7; DAX1 inh-2: 1.5; hgDAF-12 ag: -2.6

Results for Oc1ccc(-c2csc(Nc3ncccn3)n2)c(O)c1 ?
ssDAF12 agonist: -0.2; hcDAF12 agonist: 0.1; DAX1 inh-1: 1.9; DAX1 inh-2: 2.5; hgDAF-12 ag: 24.7*

What do the screens show for `COP(=O)(OC)c1nc(-c2cccc3ccccc23)oc1NCc1ccccc1`?
ssDAF12 agonist: -1.5; hcDAF12 agonist: -1.9; DAX1 inh-1: 0.0; DAX1 inh-2: 4.6*; hgDAF-12 ag: -4.8

Results for COc1ccc(CC(=O)NCc2n[nH]c(=S)n2-c2ccc(F)cc2)cc1 ?
ssDAF12 agonist: -1.1; hcDAF12 agonist: 0.1; DAX1 inh-1: 0.1; DAX1 inh-2: 1.0; hgDAF-12 ag: -5.7

What do the screens show for `COCCn1c(SCC(=O)NCc2ccc3c(c2)OCO3)nc2ccccc2c1=O`?
ssDAF12 agonist: -1.1; hcDAF12 agonist: -3.0; DAX1 inh-1: 0.1; DAX1 inh-2: 0.1; hgDAF-12 ag: -0.3

Results for Cn1c(=O)c2c(SCCN3CCOCC3)nc(C3CCCC3)nc2n(C)c1=O ?
ssDAF12 agonist: -2.2; hcDAF12 agonist: -1.8; DAX1 inh-1: 0.1; DAX1 inh-2: -0.1; hgDAF-12 ag: -1.7

Results for CC(=O)N1CSCC1C(=O)NNS(=O)(=O)c1cccc(C(F)(F)F)c1 (stereo not drawn) ?
ssDAF12 agonist: -1.3; hcDAF12 agonist: -0.8; DAX1 inh-1: 0.2; DAX1 inh-2: 6.3*; hgDAF-12 ag: 0.7

What do the screens show for `O=C(O)c1ccc(/C=N/Nc2ncc(Cl)cc2Cl)cc1`?
ssDAF12 agonist: -0.7; hcDAF12 agonist: 4.3; DAX1 inh-1: -0.1; DAX1 inh-2: 6.5*; hgDAF-12 ag: 2.9

Results for CNNC(=O)C(=O)NNS(=O)(=O)c1ccccc1 ?
ssDAF12 agonist: -0.4; hcDAF12 agonist: 2.8; DAX1 inh-1: 0.6; DAX1 inh-2: 5.8*; hgDAF-12 ag: -0.4

Results for COC(=O)[C@]12CCCCC=C1N(Cc1ccc(OC)cc1)C(=O)[C@@H]2CC(=O)N1CCC(c2ccccc2)CC1 ?
ssDAF12 agonist: -1.0; hcDAF12 agonist: -3.4; DAX1 inh-1: -1.2; hgDAF-12 ag: 2.2

How did O=C(N=C1N(Cc2ccccc2)C[C@]2(C=C3CCCCC3n3c(=O)n(-c4ccccc4)c(=O)n32)N1C(=O)OCc1ccccc1)c1ccccc1 (stereo partly drawn) do in these assays?
ssDAF12 agonist: -0.9; hcDAF12 agonist: -2.0; DAX1 inh-1: 0.6; hgDAF-12 ag: -0.2

Results for NS(=O)(=O)c1ccc(CCNC(=O)c2ccc(Cl)c(S(=O)(=O)NCc3ccco3)c2)cc1 ?
ssDAF12 agonist: 1.3*; hcDAF12 agonist: 1.3; DAX1 inh-1: -0.5; DAX1 inh-2: 0.1; hgDAF-12 ag: -2.6

How did COc1cccc2cc(C(=O)OCC(=O)N3CC(C)OC(C)C3)c(=O)oc12 (stereo not drawn) do in these assays?
ssDAF12 agonist: -0.5; hcDAF12 agonist: 5.7*; DAX1 inh-1: 3.3; DAX1 inh-2: 5.5*; hgDAF-12 ag: 9.5

How did COC(=O)[C@]12C[C@H](CC(=O)NCC34CC5CC(CC(C5)C3)C4)C(=O)N(Cc3ccc(Cl)cc3Cl)C1=C[C@H](C(C)(C)C)O[C@@H]2C do in these assays?
ssDAF12 agonist: -1.3; hcDAF12 agonist: -1.0; DAX1 inh-1: 0.9; hgDAF-12 ag: 3.4

Results for Nn1nnc2ccccc21 ?
ssDAF12 agonist: -0.6; hcDAF12 agonist: 0.6; DAX1 inh-1: 0.6; DAX1 inh-2: 1.6; hgDAF-12 ag: 7.7

What do the screens show for `COC(=O)[C@]12C[C@H](CC(=O)N3CCCC3)C(=O)N(CCc3ccc(OC)c(OC)c3)C1=C[C@H](C(C)C)O[C@@H]2C1CC1`?
ssDAF12 agonist: -1.0; hcDAF12 agonist: -1.4; DAX1 inh-1: -0.8; hgDAF-12 ag: -2.5

How did CCN(CC)CCNC(=O)c1cccc(NC(=O)C(=O)c2ccccc2NC(C)=O)c1 do in these assays?
ssDAF12 agonist: -0.3; hcDAF12 agonist: 5.9*; DAX1 inh-1: 0.4; DAX1 inh-2: 0.8; hgDAF-12 ag: 3.6

How did O=C(Nc1ccn(CCCNCC(c2ccccc2)c2ccccc2)c(=O)n1)OCc1ccccc1 do in these assays?
ssDAF12 agonist: -1.6; hcDAF12 agonist: 1.8; DAX1 inh-1: -0.3; DAX1 inh-2: 4.4*; hgDAF-12 ag: 0.9

Results for COc1ccc(Cn2cc(CN3CC(N4CCSCC4)CS3(=O)=O)nn2)cc1 (stereo not drawn) ?
ssDAF12 agonist: -1.2; hcDAF12 agonist: -0.4; DAX1 inh-1: -2.6; hgDAF-12 ag: -0.5

How did Cc1ccccc1OCC(=O)Nc1ccccc1CO do in these assays?
ssDAF12 agonist: -0.6; hcDAF12 agonist: 1.1; DAX1 inh-1: 0.2; DAX1 inh-2: 1.1; hgDAF-12 ag: 0.9

How did COc1ccc(C(=O)COC(=O)[C@H](C)NS(=O)(=O)c2ccc(NC(C)=O)cc2)cc1OC do in these assays?
ssDAF12 agonist: -0.9; hcDAF12 agonist: -0.5; DAX1 inh-1: 0.5; DAX1 inh-2: 1.9; hgDAF-12 ag: 2.2

Results for COc1ccc(C(=O)OCCN(C)C2CN(Cc3cn(Cc4cccc(F)c4)nn3)S(=O)(=O)C2)cc1OC (stereo not drawn) ?
ssDAF12 agonist: -1.6; hcDAF12 agonist: -0.6; DAX1 inh-1: -1.1; hgDAF-12 ag: 0.0

What do the screens show for `C[C@@H]1CN(Cc2nc(-c3cccs3)no2)C[C@H](C)O1`?
ssDAF12 agonist: -0.3; hcDAF12 agonist: 0.3; DAX1 inh-1: 0.5; DAX1 inh-2: 9.4*; hgDAF-12 ag: 1.7

What do the screens show for `O=C1[C@@H](CCc2ccccc2)[C@@H]2c3cc4ccccc4cc3C=NN2[C@@H]2c3cc4ccccc4cc3C=NN12`?
ssDAF12 agonist: -1.0; hcDAF12 agonist: 3.7; DAX1 inh-1: -1.2; hgDAF-12 ag: -1.6

Screening results deposited in PubChem by The Scripps Research Institute Molecular Screening Center.
